Bioassay records as filed in PubChem.
Sm TGR block = inhibitors of Schistosoma mansoni thioredoxin glutathione reductase. Q962Y6. purified TGR, DTNB reduction, TNB absorbance 405 nm. Potency, µM (doses to about 114 µM), inactives show at the top dose activity change, negative = inhibition, actives largely listed as inhibitors. 360,000 tested, 3% active; further: nearly all actives have a fitted effect of over 60% in size
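TGR 20 nM + NADPH 100 uM (dispensed conc.), cpd preinc 15 min RT; start with NADPH (500 uM addition) then DTNB (15 mM addition). Kinetic TNB absorbance, 405 nm filter. Four-parameter Hill fit across titration.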
AMA1-RON2 inh = disrupts binding of P. falciparum AMA1 to RON2; AlphaScreen AMA1-biotinylated RON2 peptide binding; Potency, µM (series often up to 58.2 µM), without a hit: at the top dose activity change, negative = inhibition, hits mostly inhibitors; 360,000 tested, 0.2% active;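 further: 0% = vehicle wells and -100% = peptide control; nearly all actives have a fitted effect of over 45% in size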
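AMA1 (3D7) with his tag at 25 nM final met compounds first, then biotinylated RON2 peptide at 25 nM; detection used donor plus acceptor beads, 10 µg/mL apiece, read by AlphaScreen after 30 min at room temperature.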
Tb PYK inh = blocks Trypanosoma brucei pyruvate kinase; 410,000 tested, 0.12% active; Potency, µM (titrated, usually from 76.8 µM), for the others: at the top dose activity, negative = inhibition, usual class: inhibitors; Q57TT1; TbPYK enzyme, Kinase-Glo Plus ATP luminescence, 45 min; further: nearly all actives have a fitted effect of over 50% in size
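TbPYK + substrate in 50 mM TEA pH 7.2, 100 mM KCl, 10 mM MgCl2, 0.05% BSA, 0.01% Tween-20; cpd pinned; ADP 130 uM final; 45 min RT; Kinase-Glo Plus 10 min; luminescence endpoint.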
RE007 growth inh = less growth of the S. pombe RE007 Vpr strain | S. pombe RE007 Vpr strain, BacTiter-Glo ATP luminescence, 24 h | Potency, µM (top dose mostly 92.2 µM), inactives show top-dose activity change, negative = less growth, hits mostly inhibitors | 360,000 tested, 0.21% active | AID 651644; active means well fitted falling curve with a large enough effect; inconclusive means small, poorly fitted or top-dose-only effect; inactive means no such curve, though single readings can be large or run the other way; further: nearly all actives have a fitted effect of over 50% in size
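Fission yeast strain RE007, carrying one chromosomally integrated HIV-1 vpr copy, was seeded at OD 0.01 in PMG+AL medium with 23 nL pinned compound. After 24 h at 30 °C and 99% humidity, viability was read by BacTiter-Glo luminescence.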
LmPK inh = inhibitors of Leishmania mexicana pyruvate kinase; Q27686; purified LmPK, Kinase-Glo ATP luminescence, 1 h; Potency, µM (top dose mostly 57.5 µM), without a hit: top-dose activity change, negative = inhibition, most hits filed as inhibitors; 290,000 tested, 0.37% active
Target sequence (Q27686 whole entry, looked up): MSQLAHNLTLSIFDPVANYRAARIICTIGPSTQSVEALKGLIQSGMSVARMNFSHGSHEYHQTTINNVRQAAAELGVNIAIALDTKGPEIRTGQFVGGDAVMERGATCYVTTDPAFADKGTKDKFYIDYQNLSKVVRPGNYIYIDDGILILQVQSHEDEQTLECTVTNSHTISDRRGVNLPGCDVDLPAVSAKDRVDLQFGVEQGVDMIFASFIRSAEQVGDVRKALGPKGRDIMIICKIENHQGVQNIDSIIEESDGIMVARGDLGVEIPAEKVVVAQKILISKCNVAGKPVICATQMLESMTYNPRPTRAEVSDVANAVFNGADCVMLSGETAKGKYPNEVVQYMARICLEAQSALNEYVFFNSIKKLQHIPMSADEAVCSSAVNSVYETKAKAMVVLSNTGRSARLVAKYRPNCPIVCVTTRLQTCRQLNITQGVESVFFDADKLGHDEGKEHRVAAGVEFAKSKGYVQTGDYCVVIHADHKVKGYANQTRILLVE
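0.1 nM LmPK, 0.5 mM PEP, 0.1 mM ADP; 50 mM imidazole pH 7.2, 7 mM MgCl2, 50 mM KCl; 1 h RT. Kinase-Glo luminescence readout, normalized to no-enzyme (full inhibition) and uninhibited wells.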
An asterisk follows results filed as active; ? = inconclusive; . = not tested or not shown; ! = not confirmed by another sample; [ ] = dose if it differs, or a comment. Hits are enriched below; roughly 3.2% of the tested compounds scored in any of these assays. Unless noted, the call rests on the fitted dose curve; in most records, active means well fitted curve in the direction sought with a large enough effect; inconclusive means small, poorly fitted or top-dose-only effect, or another doubt; inactive means no such curve, though single readings can be large; an effect the other way counts as inactive or inconclusive. Unless noted, on the % scale 0 is the no-effect control and ±100 the full control effect; potency means the concentration at half of the fitted maximal effect.

SMILES	Sm TGR block	AMA1-RON2 inh	Tb PYK inh	RE007 growth inh	LmPK inh
CCN(CC)CCOC(=O)c1ccc(N/C=C(/C#N)c2nc(-c3ccc(OC)c(OC)c3)cs2)cc1	-32%	28µM*	-6%	8%	0%
COc1ccc2c(c1)CC1(CN2C)C(=O)NC(=O)N(CCc2ccccc2)C1=O (stereo not drawn)	40µM*	30%	-9%	14%	-4%
O=[N+]([O-])c1ccc(/C([O-])=C(/C(=S)NCc2ccco2)[n+]2ccccc2)cc1	22µM*	15%	-18%	-22%	-3%
CN(C)c1ccc(N=Nc2ccccc2C(=O)OCC(=O)N2CCCC2)cc1	-19%	?	-6%	7%	-8%
CC(=O)N1[C@H](Cc2ccccc2)C=C[C@]1(C)C(=O)NCc1ccc(C)o1	8.9µM*	3%	-22%	-11%	0%
CCOc1ccc(-c2nc(SCC(=O)NCCOC)c(-c3ccc(OC)c(OC)c3)[nH]2)cc1	2%	.	-1%	.	.
COc1ccccc1N1CCN(C(=O)c2oc3ccccc3c2N)CC1	-2%	.	-5%	.	.
c1cnc2nc(-c3ccc4c(c3)OCO4)cn2c1	13%	4%	-1%	22%	?
COc1cccc(C#Cc2c(CO)[nH]c3ccccc23)c1	32µM*	-6%	-11%	-2%	.
O=C(O)/C(=C\c1ccc(-c2ccc(F)cc2)o1)c1ccccc1	18µM*	-12%	-13%	1%	2%
COc1cc(OC)c(NS(=O)(=O)c2c(C(=O)N3CCCCCC3)c(C)n(C)c2C)cc1Cl	23%	.	2%	.	.
Cc1ccc(N(CC(=O)NCCSCc2ccco2)S(=O)(=O)c2ccc(C)cc2)cc1	1%	-10%	0%	-19%	6%
COc1ccc(S(=O)(=O)Nc2cc(Sc3ncn[nH]3)c(O)c3ccccc23)cc1	0.5µM*	.	.	32µM*	3.2µM*
CC(C)N1CSC(=S)N(Cc2ccccc2)C1	28µM*	-16%	1%	0%	-5%
Cn1c(SCC(=O)Nc2ccc(Cl)cc2F)nnc1-c1ccco1	35µM*	-6%	4%	4%	3%
O=C(CCS(=O)(=O)c1ccccc1)Nc1nc2cc3c(cc2s1)OCO3	10µM*	-5%	-1%	22%	1%
COc1ccc2c(c1)c(=O)c(S(=O)(=O)c1ccc(C)c(C)c1)cn2CC(=O)Nc1ccccc1	0%	.	1%	.	.
Cc1ccc2c(Br)cc(Br)c(O)c2n1	.	.	5%	.	.
O=C(Cn1nc(-c2ccco2)ccc1=O)Nc1cc(Cl)ccc1Cl	5.6µM*	30%	-13%	10%	-6%
CCOc1ccc(S(=O)(=O)NCCc2sc3nc(-c4ccc(F)cc4)nn3c2C)cc1	5%	.	47%	.	.
S=c1[nH]nc(-c2ccc(Cl)cc2Cl)n1-c1ccccc1	5%	153%	-21%	14%	-19%
CCC(=O)O[C@@](Cc1ccccc1)(c1ccccc1)[C@H](C)CN(C)C	.	.	-2%[157 µM]	.	.
O=C1OC(c2ccccc2)=C/C1=C\N1CCOCC1	20µM*	-2%	1%	16%	-1%
Cc1ccc(-c2cnc(NCc3c(F)cccc3Cl)n2C)cc1	-25%	.	3%	.	.
COc1cccc(OC)c1C(=O)NC(C)C12CC3CC(CC(C3)C1)C2 (stereo not drawn)	0%	-14%	-1%	10µM*	-3%
SMILES	Sm TGR block	AMA1-RON2 inh	Tb PYK inh	RE007 growth inh	LmPK inh
O=C(O)c1cccnc1SC1CC(=O)N(c2ccccc2)C1=O (stereo not drawn)	50µM*	2%	1%	5%	1%
Cc1ccc(S(=O)(=O)Cc2ccc(C(=O)N3CCCC3)o2)cc1	45µM*	0%	0%	7%	10%
CCOC(=O)c1c(C)oc2nc(C)nc(NCC3CCN(Cc4ccccc4C)CC3)c12	4%	.	4%	.	.
Cc1ccc(S(=O)(=O)n2nc(OC(=O)c3ccco3)cc2N)cc1	.	-1%	-10%	-7%	.
Cc1ccc(/C=N/c2sc3c(c2C(N)=O)CCCC3)o1	22µM*	-11%	-5%	?	-6%
CCOC(=O)Nc1ccc(NCc2ccc(F)cc2)nc1N	3.2µM*	48%	32µM*!	-12%	.
Cc1[nH]c2ccccc2c1/C=N/NC(=O)c1cccc(F)c1	0%	58%	2%	3%	0%
O=C(NCC1CCCO1)c1nn2c(C(F)(F)F)cc(-c3ccco3)nc2c1Cl (stereo not drawn)	.	9%	-11%	14%	.
CC(C)c1ccc(N2C(=O)CC(Sc3nc4ccccc4o3)C2=O)cc1 (stereo not drawn)	?	-6%	-4%	-18%	2%
Cc1cc(O)c(C(c2ccccc2Cl)N2CCN(c3ccccc3)CC2)c(=O)n1Cc1ccco1 (stereo not drawn)	2.8µM*	.	1%	.	.
CCN1C(=O)C(CC(=O)Nc2ccc(OC)cc2)N(Cc2cccnc2)C1=S (stereo not drawn)	-28%	12µM*	-7%	-10%	1%
COC(=O)CCSc1nc2sc3c(c2c(=O)n1Cc1ccccc1)CCC(C(C)(C)C)C3 (stereo not drawn)	-2%	.	-2%	.	.
COC(=O)c1ccccc1NC(=O)N1CSC[C@H]1C(=O)OC	28µM*	-2%	-4%	0%	1%
CCN1CCN(C(c2cccnc2)c2c(NC(=O)c3ccco3)sc(C)c2C)CC1 (stereo not drawn)	20µM*	-7%	-2%	-10%	.
Cc1ccnc(NC(c2cccnc2)c2ccc3cccnc3c2O)c1 (stereo not drawn)	.	-80%	125%	-13%	3%
Cc1cc(F)ccc1NC(=O)c1csc2c1CCC(C)C2 (stereo not drawn)	-1%	.	-8%	.	.
Cc1ccc(-c2nnn(CC(=O)N(Cc3ccco3)C(C(=O)NC(C)(C)C)c3cccs3)n2)o1 (stereo not drawn)	18µM*	-7%	-1%	11%	6%
CC(C)C(=O)Nc1cccc(S(=O)(=O)NC2=NCCC2)c1	.	-6%	0%	0%	.
CC(Sc1nccn1C)C(=O)Nc1ccccc1C#N (stereo not drawn)	11%	.	4%	.	.
COCCn1c(C)cc(O)c(C(c2ccccc2OC)N2CCCCC2)c1=O (stereo not drawn)	10µM*	.	-4%	.	.
CCCCc1nc2c(c3c1C[C@H](C)OC3)CN(C(=O)C1CC1)CC2	.	.	.	.	-3%[11.5 µM]
Cc1cccc(OCc2nnc(SCCC(=O)O)n2-c2ccccc2)c1	79µM*	7%	-4%	8%	31%
